PubChem BioAssay (NCI)
This is part of a sample that, as a whole, favours compounds with a hit. Of some 79,000 tested, about 15% had one in any assay. Active and inactive are the calls of the source. No stated cut-off is given here; in the data, active means growth inhibition above about 70%; inactive means the rest.

Assays:
[1] = NCI Yeast Anticancer Drug Screen. Data for the rad52 strain (AID 147);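 further: 0% = growth of vehicle-treated control cultures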; conditions: S. cerevisiae rad52 mutant growth inhibition, hits give high values
Outline: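 The repair-mutant yeast strain was incubated with compounds, then growth was read and inhibition derived relative to vehicle.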

[2] = NCI Yeast Anticancer Drug Screen. Data for the wt1 strain (AID 149);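 further: 0% = growth of vehicle-treated wt1 cultures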; conditions: S. cerevisiae wt1 strain (SPY 50644) growth inhibition, hits give high values
Outline: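 The wt1 strain was treated with compounds, and growth was compared with vehicle-treated cultures to give inhibition.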

[3] = NCI Yeast Anticancer Drug Screen. Data for the rad50EPP+ strain (AID 151);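 further: 0% = growth of vehicle-treated control cultures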; conditions: S. cerevisiae rad50 mutant strain, hits give high values
Outline: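 Vehicle-normalised growth inhibition; rad50EPP+ yeast strain, altered in DNA damage repair, compound-treated.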

[4] = NCI Yeast Anticancer Drug Screen. Data for the mgt1 strain (AID 153); conditions: S. cerevisiae mgt1 mutant growth inhibition, hits give high values
Outline: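 Vehicle-normalized growth inhibition is determined in mgt1 yeast, a strain selected for a defined alteration in DNA repair or cell cycle control.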

[5] = NCI Yeast Anticancer Drug Screen. Data for the rad50 strain (AID 155);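 further: 0% = growth of vehicle-only cultures of the same strain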; conditions: S. cerevisiae rad50 strain growth inhibition, hits give high values
Outline: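 Cells are treated with compound, grown, and their growth is then scored against vehicle-only cultures of the same repair-deficient yeast strain.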

[6] = NCI Yeast Anticancer Drug Screen. Data for the mec2-1 strain (AID 157); conditions: S. cerevisiae mec2-1 strain, hits give high values
Outline: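 Mutant yeast (mec2-1) grown with compound; growth inhibition relative to vehicle control reported.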

[7] = NCI Yeast Anticancer Drug Screen. Data for the rad14 strain (AID 159);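 further: 0% = growth of vehicle-treated control cultures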; conditions: S. cerevisiae rad14 strain growth inhibition, hits give high values
Outline: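 Readout: yeast growth inhibition, referenced to vehicle-only cultures. Strain bears a defined alteration in DNA damage repair.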

[8] = NCI Yeast Anticancer Drug Screen. Data for the sgs1 mgt1 strain (AID 161);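 further: 0% = growth of cultures given vehicle only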; conditions: S. cerevisiae sgs1 mgt1 strain, hits give high values
Outline: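 Compounds are added to genetically altered yeast, and growth is compared with cultures given vehicle alone to give percent inhibition.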

[9] = NCI Yeast Anticancer Drug Screen. Data for the CLN2oe strain (AID 163);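 further: 0% = growth of vehicle-only control cultures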; conditions: S. cerevisiae CLN2oe strain, hits give high values
Outline: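 Compounds are applied to yeast harbouring a defined cell-cycle control change; reduced growth compared with vehicle-treated controls gives the value.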

[10] = NCI Yeast Anticancer Drug Screen. Data for the cln2 rad14 strain (AID 165);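 further: 0% = growth equal to vehicle treated cultures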; conditions: S. cerevisiae cln2 rad14 strain, hits give high values
Outline: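 Readout is yeast growth inhibition versus vehicle-treated controls, using a strain with cln2 and rad14 alterations exposed to compound.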

[11] = NCI Yeast Anticancer Drug Screen. Data for the bub3 strain (AID 167); conditions: S. cerevisiae bub3 mutant strain, hits give high values
Outline: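 Part of a panel of yeast mutants defective in DNA damage repair or cell cycle regulation. Each strain is grown with compound, and inhibition is calculated relative to solvent-treated cultures.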

[12] = NCI Yeast Anticancer Drug Screen. Data for the wt2 strain (AID 169);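 further: 0% = growth of vehicle-treated yeast cultures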; conditions: S. cerevisiae wt2 strain growth inhibition, hits give high values
Outline: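 Against vehicle-treated controls, the growth of yeast exposed to each compound was compared, and the inhibition was recorded.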

[13] = NCI Yeast Anticancer Drug Screen. Data for the mlh1 strain (AID 171);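 further: 0% = growth of vehicle-treated control cultures of the same strain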; conditions: S. cerevisiae mlh1 strain growth inhibition, hits give high values
Outline: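 Measured: yeast growth. Reference: vehicle-treated controls. Organism: strain with a defined alteration affecting DNA damage repair or cell cycle control, treated with compound.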

[14] = NCI Yeast Anticancer Drug Screen. Data for the sgs1 strain (AID 173);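 further: 0% = growth of vehicle-only control cultures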; conditions: S. cerevisiae sgs1 mutant, hits give high values
Outline: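 Each compound was added to cultures of the altered yeast strain. Growth was recorded, and inhibition was derived by comparison with vehicle controls.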

[15] = NCI Yeast Anticancer Drug Screen. Data for the mlh1 rad18 strain (AID 175); conditions: S. cerevisiae mlh1 rad18 strain growth inhibition, hits give high values
Outline: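 Genetically defined yeast (DNA repair-deficient) exposed to compounds; growth inhibition determined relative to vehicle.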

[16] = NCI Yeast Anticancer Drug Screen. Data for the rad18 strain (AID 177); conditions: S. cerevisiae rad18 mutant growth inhibition, hits give high values
Outline: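 Vehicle-treated cultures served as the baseline for scoring compound-induced growth inhibition in DNA-repair-mutant yeast.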

[17] = at 5.0 µM (retest, dose inferred, filed as 0.5)
[18] = at 50.0 µM (retest, dose inferred, filed as 5.0)

Measured: growth inhibition

Nc1nc2ccc(NCc3ccc(C(=O)NC(CCC(=O)O)C(=O)O)cc3)cc2c(=O)[nH]1 (stereo unspecified)
inactive: [1]; at 1.2 µM -15% | [1]; at 3.7 µM -35% | [1]; at 11.0 µM -21% | [1]; at 33.0 µM 32% | [2]; at 1.2 µM -6% | [2]; at 3.7 µM -17% | [2]; at 11.0 µM -19% | [2]; at 33.0 µM 3% | [2]; at 100.0 µM 55% | [3]; at 1.2 µM 7% | [3]; at 3.7 µM -24% | [3]; at 11.0 µM -9% | [3]; at 33.0 µM -18% | [3]; at 100.0 µM 5% | [4]; at 1.2 µM -14% | [4]; at 3.7 µM -14% | [4]; at 11.0 µM -24% | [4]; at 33.0 µM 0% | [4]; at 100.0 µM 26% | [5]; at 1.2 µM 7% | [5]; at 3.7 µM -19% | [5]; [17] 3% | [5]; at 11.0 µM 9% | [5]; at 33.0 µM 23% | [5]; [18] 18% | [5]; at 50.0 µM 22.1% | [6]; at 1.2 µM -4% | [6]; at 3.7 µM 1% | [6]; [17] -3% | [6]; at 11.0 µM 8% | [7]; at 1.2 µM -20% | [7]; at 3.7 µM -19% | [7]; at 11.0 µM -31% | [7]; at 33.0 µM -5% | [7]; at 100.0 µM 55% | [8]; [17] 21% | [8]; [18] 18% | [8]; at 50.0 µM 25% | [9]; at 1.2 µM 10% | [9]; at 3.7 µM 7% | [9]; at 11.0 µM -5% | [9]; at 33.0 µM 2% | [9]; at 100.0 µM 6% | [10]; [17] 25% | [10]; [18] 25% | [10]; at 50.0 µM 8.85% | [11]; at 1.2 µM -7% | [11]; at 3.7 µM 6% | [11]; [17] 12% | [11]; at 11.0 µM -4% | [11]; at 33.0 µM 6% | [11]; [18] -24% | [11]; at 50.0 µM 30.9% | [12]; at 1.2 µM -24% | [12]; at 3.7 µM -23% | [12]; at 11.0 µM -22% | [12]; at 33.0 µM -26% | [12]; at 100.0 µM -17% | [13]; at 1.2 µM -5% | [13]; at 3.7 µM 2% | [13]; at 11.0 µM 0% | [13]; at 33.0 µM 11% | [13]; at 100.0 µM 39% | [14]; at 1.2 µM -3% | [14]; at 3.7 µM 9% | [14]; at 11.0 µM 6% | [14]; at 33.0 µM 6% | [14]; at 100.0 µM 51% | [15]; [17] 6% | [15]; [18] 2% | [15]; at 50.0 µM 59.4% | [16]; at 1.2 µM -11% | [16]; at 3.7 µM 1% | [16]; at 11.0 µM -12% | [16]; at 33.0 µM 5% | [16]; at 100.0 µM 63%
active: [1]; at 100.0 µM 74% | [5]; at 100.0 µM 77% | [6]; at 33.0 µM 92% | [6]; [18] 81% | [6]; at 50.0 µM 75.3% | [6]; at 100.0 µM 97% | [11]; at 100.0 µM 76%

O=C(/C=C(/c1ccccc1)N1CCCCC1)c1ccccc1
inactive: [1]; at 1.2 µM 0% | [1]; at 3.7 µM 3% | [1]; at 11.0 µM 5% | [1]; at 33.0 µM 13% | [2]; at 1.2 µM -1% | [2]; at 3.7 µM 4% | [2]; at 11.0 µM 1% | [2]; at 33.0 µM 9% | [3]; at 1.2 µM 3% | [3]; at 3.7 µM 16% | [3]; at 11.0 µM 42% | [3]; at 33.0 µM 43% | [3]; at 100.0 µM 31% | [4]; at 1.2 µM -3% | [4]; at 3.7 µM -2% | [4]; at 11.0 µM 0% | [4]; at 33.0 µM 10% | [5]; at 1.2 µM -1% | [5]; at 3.7 µM -1% | [5]; [17] 0% | [5]; at 11.0 µM 5% | [5]; at 33.0 µM 11% | [6]; at 1.2 µM -4% | [6]; at 3.7 µM -5% | [6]; [17] -12% | [6]; at 11.0 µM -3% | [6]; at 33.0 µM 7% | [6]; at 50.0 µM 53% | [7]; at 1.2 µM 3% | [7]; at 3.7 µM 6% | [7]; at 11.0 µM 9% | [7]; at 33.0 µM 30% | [8]; [17] 44% | [9]; at 1.2 µM -6% | [9]; at 3.7 µM -7% | [9]; at 11.0 µM -3% | [9]; at 33.0 µM -4% | [10]; [17] 14% | [10]; at 50.0 µM 46% | [11]; at 1.2 µM 2% | [11]; at 3.7 µM 3% | [11]; [17] 34% | [11]; at 11.0 µM 7% | [11]; at 33.0 µM 19% | [11]; at 50.0 µM 54.8% | [12]; at 1.2 µM -1% | [12]; at 3.7 µM 1% | [12]; at 11.0 µM 1% | [12]; at 33.0 µM 15% | [13]; at 1.2 µM -4% | [13]; at 3.7 µM -1% | [13]; at 11.0 µM -3% | [13]; at 33.0 µM 5% | [14]; at 1.2 µM -1% | [14]; at 3.7 µM -1% | [14]; at 11.0 µM 3% | [14]; at 33.0 µM 20% | [15]; [17] 55% | [16]; at 1.2 µM -2% | [16]; at 3.7 µM 1% | [16]; at 11.0 µM 3% | [16]; at 33.0 µM 9%
active: [1]; at 100.0 µM 98% | [2]; at 100.0 µM 94% | [4]; at 100.0 µM 87% | [5]; [18] 92% | [5]; at 50.0 µM 90.3% | [5]; at 100.0 µM 97% | [6]; [18] 84% | [6]; at 100.0 µM 82% | [7]; at 100.0 µM 98% | [8]; [18] 94% | [8]; at 50.0 µM 82.1% | [9]; at 100.0 µM 97% | [10]; [18] 79% | [11]; [18] 99% | [11]; at 100.0 µM 94% | [12]; at 100.0 µM 95% | [13]; at 100.0 µM 96% | [14]; at 100.0 µM 97% | [15]; [18] 99% | [15]; at 50.0 µM 89.3% | [16]; at 100.0 µM 97%
